The record followed here is PubChem BioAssay (NCI).

What all share (assay): NCI-60 one-dose screen, 48 h (100 = growth as untreated, 0 = no growth, -100 = all killed)
Holding throughout (conditions): 10 µM unless noted

Assay [1] has as its system SR leukemia.
Assay [2] concerns RPMI-8226 leukemia.
Assay [3] has as its system OVCAR-8 ovarian.
Assay [4] relates to OVCAR-5 ovarian.
In assay [5] the test system is OVCAR-4 ovarian.
The test system of assay [6] is SK-OV-3 ovarian.
Assay [7] relates to IGROV1 ovarian.
The subject of assay [8] is OVCAR-3 ovarian.
Assay [9] deals with HS 578T breast.
For assay [10], the system named is NCI/ADR-RES ovarian.
The test system of assay [11] is T-47D breast.
In assay [12] the test system is BT-549 breast.
In assay [13] the test system is MDA-MB-435 melanoma.
The test system of assay [14] is SW-620 colon.
For assay [15], the system named is MCF7 breast.
Assay [16] deals with HCT-116 colon.
For assay [17], the system named is HCC-2998 colon.
Assay [18] has as its system KM12 colon.

Molecules are shown by their SMILES. Compounds without any hit were thinned out: in the full panel of roughly 83,000, 20% have a hit.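 Growth was measured after 48 h exposure to one concentration of compound in 96-well plates. Values under 10 count as active.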 Unmarked numbers belong to inactive results. Activity calls are given as the source filed them.

Consider `CCN(CC)CCCNC(=O)c1ccc(N)cc1O`, for which the growth in [1] is 98.3%; in assay [2], 94.7%; in assay [3] it was 103%; in assay [4] it was 98.9%; in [5], 118%; in [6], 105%. The growth was 91.8% in [7]; 107% in assay [8]; 98.4% in assay [9]; 96.1% in [10]; 107% in assay [11]; 98.7% in assay [12]. Besides, the growth in assay [13] was 117%; in assay [14], 96.2%; in assay [15], 96.8%; in [16], 94.7%; in assay [17] it was 78.8%; in [18], 106%.
For the molecule `O=C(Nc1ccccc1Cl)OCCN1CCOCC1`, the growth in [1] is 103%; in assay [2] it was 101%; in assay [3] it was 107%; in [4], 110%; in assay [5], 110%; in assay [6] it was 112%. For the same molecule, the growth in assay [7] is 107%; in assay [8], 105%; in assay [9], 120%; in [10] it was 104%; in [11], 101%; in assay [12], 72.2%. Moreover, the growth in assay [13] was 107%; in [14], 104%; in [15] it was 105%; in [16] it was 73.8%; in assay [17], 99.6%; in assay [18], 102%.
`CCNCCNc1cc(-c2ccc(Cl)cc2)c(C#N)c2nc3ccccc3n12`: the growth in [1] was -35.6% (active); in [2] it was -19.4% (active); in assay [3], 10.7%; in [4] it was 4.7% (active); in assay [5], -9.51% (active); in [6], 31.5%. In addition, the growth is 22.4% in assay [7]; -78.2% (active) in [8]; -36% (active) in assay [9]; 22.6% in assay [10]; -60% (active) in [11]; -33.4% (active) in assay [12]. Besides, the growth in assay [13] was -85.7% (active); in assay [14] it was -71.9% (active); in [15], -22.8% (active); in assay [16], -78% (active); in assay [17] it was 4.11% (active); in assay [18] it was 27.8%.
`Clc1ccc(-c2cn(-c3ccccc3)c(-c3ccccc3)n2)cc1`: the growth was -19.6% (active) in assay [1]; -54.6% (active) in assay [2]; 90.7% in assay [3]; 90% in [4]; 88.1% in [5]; 102% in [6]. Moreover, the growth in [7] was 48%; in assay [8], 80%; in [9] it was 102%; in assay [10], 93.4%; in assay [11], 56.7%; in assay [12], 62.9%. Further, the growth in assay [13] is 87.7%; in assay [14] it was 66.7%; in assay [15] it was 9.74% (active); in assay [16], 27.2%; in assay [17] it was 97.6%; in assay [18], 53.6%.
With `C[C@@H]1CC[C@@H]2[C@@H]1[C@H](OC(=O)/C=C/c1ccccc1)[C@]1(C3CCCCC3)C[C@@H](NC(=O)CO)[C@@]2(C)O1`, the growth is 93.9% in [1]; 100% in [2]; 98.6% in assay [3]; 94.6% in assay [4]; 102% in assay [5]; 112% in assay [6]. In addition, the growth in assay [7] was 101%; in [8], 98.6%; in assay [9], 8.45% (active); in [10], 95.4%; in assay [11] it was 95%; in [12], 98.6%. Also, the growth in assay [13] was 94.3%; in [14], 90%; in assay [15], 89.6%; in [16], 85.7%; in [17] it was 95.4%; in [18] it was 103%.
As to `Nc1ccn(C2OC(F)(CO)C(O)C2F)c(=O)n1` (centres undefined), the growth in [1] was 90.4%; in assay [2], 106%; in assay [3], 22.4%; in assay [4] it was 97.4%; in [5], 73.2%; in assay [6] it was 33.4%. In addition, the growth in assay [7] is 49.8%; in assay [8], 66.8%; in assay [9] it was 78.8%; in assay [10], 18.4%; in [11] it was 55.3%; in [12], 44.4%. Also, the growth in assay [13] is 52.9%; in assay [14], 52.1%; in assay [15], 21.7%; in assay [16], 35.3%; in [17], 48.3%; in assay [18], 59.2%.
As to `O=C1c2ccccc2C(=O)c2cc(Cn3cc[n+](Cc4ccc5ccccc5c4)c3)ccc21`, the growth in assay [1] is 73.7%; in assay [2], 17.2%; in assay [3], 89.5%; in assay [4] it was 84.6%; in [5] it was 58.7%; in [6] it was 105%. In addition, the growth in [7] was 29.6%; in assay [8], 40.8%; in assay [9], 92.6%; in assay [10], 104%; in assay [11], 70.1%; in assay [12], 60.1%. Moreover, the growth was 84.8% in assay [13]; 84.2% in assay [14]; 59.2% in [15]; 84.3% in assay [16]; 79.1% in [17]; 77.8% in [18].
Take `CC(C)c1ccc(C(=O)OC(=O)c2ccc(C(C)C)cc2)cc1`: the growth in assay [1] was 60.2%; in [2], 82.9%; in assay [3] it was 100%; in assay [4], 89.2%; in [5], 105%; in [6], 110%. Besides, the growth is 98.8% in assay [7]; 106% in assay [8]; 104% in assay [9]; 95.4% in assay [10]; 95.3% in [11]; 87.9% in [12]. In addition, the growth is 97% in [13]; 114% in assay [14]; 98.1% in assay [15]; 97.4% in assay [16]; 102% in assay [17]; 123% in assay [18].
